M1 ag parental – nonselective activator or artifact in parental CHO-K1 cells; Fluo-8 calcium fluorescence; scaled to maximal ATP response, vehicle zero; activation, % at 3 µM; 360,000 compounds, 0.48% hits; AID 602248; in the data active = activation above about 15%;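 also: untransfected CHO-K1 host cells lacking M1 receptor as counterscreen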
CHO-K1 Ca antag – nonselective inhibitor or artifact in parental CHO-K1 cells; ATP-induced calcium, Fluo-8 fluorescence; inhibition, % at 3 µM; 360,000 compounds, 0.6% hits; AID 602250;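 active = inhibition above a per-plate cutoff, the plate's mean sample inhibition plus 3 SD, cut at about 24% in these data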;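 also: 0% = DMSO plus EC80 ATP and 100% = DMSO alone without ATP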
CHRM1 PAM – potentiates human M1 receptor response to acetylcholine; P11229; CHO-K1 hM1, Fluo-8 calcium fluorescence, ACh EC20; 0% = ACh EC20, 100% = maximal ACh; activation, % at 3 µM; 360,000 compounds, 0.088% hits; AID 588819; in the data active = activation above about 19%, passing the limit was not always enough
Target sequence (P11229 whole entry, looked up): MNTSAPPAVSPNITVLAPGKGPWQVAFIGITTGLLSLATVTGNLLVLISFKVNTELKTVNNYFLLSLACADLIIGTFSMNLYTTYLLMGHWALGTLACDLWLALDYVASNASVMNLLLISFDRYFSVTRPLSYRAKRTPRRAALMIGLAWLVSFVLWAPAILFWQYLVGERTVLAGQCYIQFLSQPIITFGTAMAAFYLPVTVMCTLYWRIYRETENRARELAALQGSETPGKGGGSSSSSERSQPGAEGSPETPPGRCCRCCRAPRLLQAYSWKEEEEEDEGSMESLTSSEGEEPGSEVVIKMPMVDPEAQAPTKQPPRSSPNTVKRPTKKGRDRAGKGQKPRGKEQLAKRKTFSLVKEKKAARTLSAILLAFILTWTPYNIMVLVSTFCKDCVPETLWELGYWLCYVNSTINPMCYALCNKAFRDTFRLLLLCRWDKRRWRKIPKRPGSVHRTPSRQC
CHO-K1 Ca PAM – M1 PAM counterscreen hit in parental CHO-K1 cells; ATP EC20, Fluo-8 calcium fluorescence; 0% at ATP EC20, 100% at ATP max; activation, % at 3 µM; 360,000 compounds, 0.02% hits;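 active = activation above the run cutoff, the mean activation of all test compounds plus 3 SD, cut at about 40% in these data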;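 also: peak over basal fluorescence ratio in a 140 s read after ATP addition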
M1 ag – agonists of human M1 muscarinic receptor | CHO-K1 hM1, Fluo-8 calcium fluorescence, agonist mode; 0% DMSO, 100% acetylcholine EC100 | activation, % at 3 µM | 360,000 compounds, 0.33% hits | P11229;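 active = activation above the run's mean compound activation plus 3 SD, cut at about 16% in these data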;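 also: peak over basal fluorescence ratio within a 140 s kinetic read after compound addition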
M1 antag – human CHRM1 antagonism | AID 588852 | P11229 | 360,000 compounds, 1.3% hits | CHO-K1 hM1, Fluo-8 calcium fluorescence, ACh EC80 antagonist | inhibition, % at 3 µM;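 active = percent inhibition above its own plate's cutoff, namely the mean of that plate's compound wells plus 3 SD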;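 also: peak over basal fluorescence ratio during 140 s after agonist addition; 0% = ACh EC80 plus DMSO and 100% = DMSO alone without agonist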
Active calls of the source: *. An excerpt weighted towards active compounds, which were near 2.4% of everything screened.

SMILES	M1 ag parental	CHO-K1 Ca antag	CHRM1 PAM	CHO-K1 Ca PAM	M1 ag	M1 antag
COc1ccc(-c2nn(-c3ccccc3)cc2C(=O)NC(=S)Nc2cc(Cl)ccc2Cl)cc1	0	-5	26*	10	1	-37
O=C(O)C1CCC(CNCc2ccccc2Cl)CC1 (stereo not given)	0	-4	-5	6	-10	3
CN(N=C(c1ccccc1)c1ccccc1)c1ccccc1	1	-6	5	16	1	-6
CCN(C(=O)CSc1n[nH]c(N)n1)C1CCCCC1	0	-10	-1	1	-4	7
CCCCCCC[C@@H](C/C=C/CCC(=O)N(C)C/C(=C/Cl)C/C(=C\C(=O)N1CC(OC)=CC1=O)OC)OC	2	-4	-11	1	-4	33*
Cc1ccc(NC(=O)c2cc(S(=O)(=O)N3CCOCC3)ccc2Cl)cc1S(=O)(=O)N1CCOCC1	7	13	-5	-14	-4	10
O=[N+]([O-])c1cccc(/C=N/Nc2nc(NCc3ccccc3)nc(N3CCOCC3)n2)c1O	5	-8	7	2	11	-8
CCOC(=O)c1cnn(-c2ccccc2)c1-n1cccc1C(=O)C(=O)Nc1ccc(OC)cc1	0	-7	19*	-6	-1	-37
CCOC(=O)C(Cc1ccccc1)C(=O)Nc1ccc(N(CC)CC)cc1 (stereo not given)	3	-2	-25	15	-7	33*
COc1cc(NC(=O)c2ccno2)cc(C(=O)Nc2cccc(C(F)(F)F)c2)c1	17*	12	-21	-14	9	31*
CCOC(=O)c1[nH]c2ccc(F)cc2c1NC(=O)Nc1ccccc1OC	16*	-1	5	10	-5	-10
COc1ccc(C(=O)Nc2ccc(CN3CCCCC3)cc2)cc1	1	-10	-5	-3	-7	10
O=C(c1ccccc1)c1sc(N2CCOCC2)nc1-c1ccccc1	3	10	-9	4	-10	7
COc1ccc(F)c(CN2CCCC(CO)(Cc3cccc(Cl)c3)C2)c1 (stereo not given)	1	1	6	2	-4	-9
NNC(=O)C(=O)Nc1ccc(Cl)c(Cl)c1	1	-5	10	4	-2	-23
COc1ccc(-c2nc(-c3ccc(NC(=O)c4ccncc4)cc3)no2)cc1OC	4	8	-21	-7	0	39*
CCOc1ccccc1OCCN1CCC(Cc2ccccc2)CC1	3	-2	-9	14	-9	9
CN1CCN(C(=O)C2CCN(c3ncc(C(F)(F)F)cc3Cl)CC2)CC1	1	14	-35	-9	-13	72*
COc1cc(/C=C/C(O)=C/C(=O)/C=C/c2ccc(O)cc2)ccc1O	17*	19	-20	-10	18*	39*
Cc1cccc(OCC(=O)N/N=C/c2sc(=O)n(Cc3cccc(C(=O)O)c3)c2Cl)c1	0	1	4	-19	1	-17
CCOc1ccc(NC(=O)c2ccc(F)c(S(=O)(=O)N3CCCC3)c2)cc1	7	24*	-11	-11	-2	10
COc1cccc(NC(=O)CN(C)C(=O)c2cc(-c3ccccc3)nc3ccccc23)c1	7	3	-4	4	-1	16
Cc1cccc(Sc2c(C=O)c3ccccc3n2C)c1	0	-14	0	14	-4	1
CCN1CCN(c2ccc(NC(=O)c3ccc(C#N)cc3F)cc2Cl)CC1	3	8	-27	3	-8	54*
COc1ccc(C(=O)N/C(=C\c2ccco2)C(=O)OCc2ccco2)cc1	0	-9	14	11	-1	-11
COc1ccc(Cc2noc(CN3CCN(c4ccc(Cl)cn4)CC3)n2)cc1OC	22*	4	1	0	-4	3

High-throughput results (PubChem BioAssay)
